The values that follow come from PubChem BioAssay (EPA / NIEHS).

Records with an inconclusive call do not appear. Activity calls are given as the source filed them. The calls were made as follows, unless noted: active = hit-call score of the fitted dose curve at least 0.9, where 1 is the maximum; inactive = score below 0.9.

The target in test [1] is Myc proto-oncogene protein (Homo sapiens) (UniProt P01106). Kind of test: ATG_Myc_CIS: Attagene CIS-FACTORIAL HepG2 Assay for human Myelocytomatosis (Myc) Proto-Oncogene Transcription Factor (AID 2282990). The note with it: HepG2, Attagene cis-reporter transcription factor activity; actives raise or lower the signal. A digest of the protocol: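 HepG2, transient MRTU transfection (cis promoters, endogenous TFs); 24 h dosing; TriZol RNA → oligo(dT) RT → PCR → 6-FAM primer extension → HpaI cut → CE. Bidirectional fit vs DMSO.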
Chain of Myc proto-oncogene protein (Homo sapiens) (P01106 whole entry, looked up): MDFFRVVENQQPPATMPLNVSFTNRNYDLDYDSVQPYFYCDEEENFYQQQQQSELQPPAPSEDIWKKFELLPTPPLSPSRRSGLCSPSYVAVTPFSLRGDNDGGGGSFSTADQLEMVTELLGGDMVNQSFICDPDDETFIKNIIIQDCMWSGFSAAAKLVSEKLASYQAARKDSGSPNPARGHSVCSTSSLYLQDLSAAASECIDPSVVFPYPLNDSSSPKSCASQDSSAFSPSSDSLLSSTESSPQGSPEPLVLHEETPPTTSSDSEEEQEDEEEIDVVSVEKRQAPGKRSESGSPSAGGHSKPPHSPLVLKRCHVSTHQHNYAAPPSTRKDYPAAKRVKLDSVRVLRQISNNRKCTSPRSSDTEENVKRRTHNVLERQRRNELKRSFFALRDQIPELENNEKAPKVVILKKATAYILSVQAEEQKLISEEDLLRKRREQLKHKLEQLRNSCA

Test [2] is described as follows: ATG_NF_kB_CIS: Attagene CIS-FACTORIAL HepG2 Assay for human Nuclear Factor Kappa B (NF-kB) (AID 2282991). The note with it: HepG2 Attagene cis-factorial NF-kB reporter mRNA; actives raise or lower the signal. Summed up:
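Fluorescence of labelled RT-PCR products separated by capillary electrophoresis gives reporter mRNA levels from transfected HepG2 cells exposed 24 h; values are fitted in both directions relative to DMSO.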

A short description of test [3]: ATG_NRF2_ARE_CIS: Attagene CIS-FACTORIAL HepG2 Assay for human Nuclear Factor Erythroid 2 Related Factor 2 (NFR2) response to Antioxidant Response Elements (ARE) (AID 2282992). The conditions noted are these: HepG2 Attagene ARE/NRF2 reporter, transcription factor activity; actives raise or lower the signal. A digest of the protocol: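 Multiplexed reporter mRNA profiling in HepG2 after a 24 h chemical exposure. Curves fitted in both directions relative to DMSO negative control.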

A short description of test [4]: ATG_Oct_MLP_CIS: Attagene CIS-FACTORIAL HepG2 Assay for human Octamer-Binding Transcription Factor (Oct) (AID 2282993). The note with it: HepG2 Attagene cis-factorial Oct reporter, mRNA; actives raise or lower the signal. A digest of the protocol: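 Cells of the HepG2 line express promoter-controlled reporter sequences whose mRNA levels, after 24 h treatment, are measured by RT-PCR and capillary electrophoresis. Increases and decreases are scored relative to DMSO.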

For test [5], the target named is Cellular tumor antigen p53 (Homo sapiens) (UniProt P04637). Kind of test: ATG_p53_CIS: Attagene CIS-FACTORIAL HepG2 Assay for human p53 Transcription Factor (AID 2282994). The conditions noted are these: HepG2 p53 cis-element reporter, Attagene mRNA; actives raise or lower the signal. Summed up:
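Multiplexed reporter mRNA assay in human HepG2 liver cells; cis-regulated units report endogenous factor activity. Values come from bidirectional curve fitting against DMSO negative control after 24 h treatment.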

The nature of test [6]: BSK_3C_TissueFactor: BioMAP Diversity Plus: 3C Assay for Tissue Factor Biomarker Activity (AID 2282997). The conditions noted are these: BioMAP 3C HUVEC, tissue factor biomarker readout; actives raise or lower the signal. Summed up:
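ELISA read-out of Tissue Factor levels on human umbilical vein endothelium collected 24 h after chemical dosing. Gain or loss of signal was fitted relative to DMSO.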

Test [7] can be described thus: BSK_3C_uPAR: BioMAP Diversity Plus: 3C Assay for Urokinase-type plasminogen activator receptor (uPAR) Biomarker Activity (AID 2282998). The note with it: BioMAP 3C HUVEC, uPAR biomarker ELISA; actives raise or lower the signal. A digest of the protocol: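 Endothelial primary cells of human umbilical vein origin received test chemical; 24 h later uPAR was assayed by ELISA. Fitting was bidirectional, DMSO as negative control.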
Background: In an ELISA, binding on a coated surface is turned into a signal by an enzyme label.

The nature of test [8]: BSK_3C_VCAM1: BioMAP Diversity Plus: 3C Assay for Vascular cell adhesion molecule 1 (VCAM1) Biomarker Activity (AID 2282999). The note with it: BioMAP 3C HUVEC, VCAM1 ELISA, cytokine-stimulated; actives raise or lower the signal. A digest of the protocol: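 Endothelial cells from human umbilical vein are treated with test chemical. At 24 h, VCAM-1 is measured by ELISA, and responses in either direction are fitted relative to DMSO.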

Test [9] can be described thus: BSK_4H_Eotaxin3: BioMAP Diversity Plus: 4H Assay for Eotaxin 3 Biomarker Activity (AID 2283000).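 As to outcome: CCL26 protein level quantified by ELISA in parallel with SRB cytotoxicity check.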 The conditions noted are these: primary human endothelial cells (HUVEC); actives raise or lower the signal. A digest of the protocol:
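Chemicals were added to human umbilical vein endothelium cultures, and Eotaxin-3 was quantified by ELISA at 24 h. Values were derived by bidirectional fitting with DMSO serving as negative control and activity baseline.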

The target in test [10] is human Peroxisome Proliferator-activated Receptor alpha (PPARa), PPARA (gene 5465) (UniProt Q07869). Kind of test: ATG_PPARa_TRANS: Attagene TRANS-FACTORIAL HepG2 Assay for human Peroxisome Proliferator-activated Receptor alpha (PPARa) (AID 2283001; active = hit-call score of the fitted dose curve at least 0.9, where 1 is the maximum;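 as to AC50: potency for gain of reporter signal over DMSO so agonist or activator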). Summed up:
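Reporter transcripts from GAL4-UAS units in transfected HepG2 were quantified 24 h after dosing. Detection used reverse transcription, PCR, fluorescent primer extension and capillary electrophoresis, with DMSO as baseline.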

Test [11] has as its target human Peroxisome Proliferator-activated Receptor delta (PPARd), PPARD (gene 5467) (UniProt Q03181). Kind of test: ATG_PPARd_TRANS: Attagene TRANS-FACTORIAL HepG2 Assay for human Peroxisome Proliferator-activated Receptor delta (PPARd) (AID 2283002; active = hit-call score of the fitted dose curve at least 0.9, where 1 is the maximum). Summed up: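 Transient HepG2 transfection (multiple GAL4-UAS RTUs, chimeric receptor-Gal4); 24 h dosing; total RNA → oligo(dT) RT → PCR → 6-FAM primer extension → HpaI cut → CE. Positive direction vs DMSO.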

Read-out in test [12]: Intercellular Adhesion Molecule 1 (ICAM1), ICAM1 (gene 3383)
Kind of test: BSK_3C_ICAM1: BioMAP Diversity Plus: 3C Assay for Intercellular Adhesion Molecule 1 (ICAM1) Biomarker Activity (AID 2283003). The note with it: primary human endothelial cells (HUVEC); actives raise or lower the signal. A digest of the protocol:
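Primary human umbilical vein endothelial cells in the BioMAP 3C system were exposed to chemicals for 24 h, then ICAM-1 was quantified by ELISA. Activity was fitted bidirectionally against the DMSO negative control baseline.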

Test [13] is described as follows: BSK_3C_Proliferation: Cell Proliferation Assessment in the BioMAP Diversity Plus: 3C Assay (AID 2283006).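 As to AC50: potency may reflect either rise or fall in cell number versus DMSO.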 The conditions noted are these: primary human endothelial cells (HUVEC). A digest of the protocol: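 Human umbilical vein endothelial cells were grown sub-confluent and exposed to chemical for 48 h, then fixed with 10% TCA and stained with 0.1% sulforhodamine B; absorbance at 560 nm gave relative cell number, fitted bidirectionally against DMSO baseline.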

Test [14] concerns the target Peroxisome proliferator-activated receptor gamma (Homo sapiens) (UniProt P37231). Kind of test: ATG_PPARg_TRANS: Attagene TRANS-FACTORIAL HepG2 Assay for human Peroxisome Proliferator-activated Receptor-gamma (PPARg) (AID 2283007; active = hit-call score of the fitted dose curve at least 0.9, where 1 is the maximum). Summed up:
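Twenty-four hours after chemical dosing of transiently transfected HepG2 cells, isolated RNA was converted to cDNA, reporter sequences amplified and 6-FAM-labelled, then HpaI-digested and analysed by capillary electrophoresis. Signal increase against DMSO was fitted.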

The target in test [15] is Nuclear receptor subfamily 1 group I member 2 (Homo sapiens) (UniProt O75469). Kind of test: ATG_PXR_TRANS: Attagene TRANS-FACTORIAL HepG2 Assay for human Pregnane X Receptor (PXR) (AID 2283008; active = hit-call score of the fitted dose curve at least 0.9, where 1 is the maximum). Summed up:
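Measures mRNA induction of a GAL4-UAS-driven reporter in human HepG2 cells transiently expressing PXR fused to Gal4, following 24 h treatment. DMSO served as negative control and baseline.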

Test [16] addresses human RAR-related Orphan Receptor beta (RORb), RORB (gene 6096) (UniProt Q92753). Kind of test: ATG_RORb_TRANS: Attagene TRANS-FACTORIAL HepG2 Assay for human RAR-related Orphan Receptor beta (RORb) (AID 2283010; active = hit-call score of the fitted dose curve at least 0.9, where 1 is the maximum). A digest of the protocol:
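HepG2 cells were transiently transfected with multiplexed GAL4-UAS reporter units expressing chimeric nuclear receptor–GAL4 proteins, then dosed for 24 h. Reporter mRNA was quantified by RT-PCR with fluorescent labelling and capillary electrophoresis; gain of signal was fitted relative to DMSO.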

The target of test [17] is human RAR-related Orphan Receptor gamma (RORg), RORC (gene 6097) (UniProt P51449). Kind of test: ATG_RORg_TRANS: Attagene TRANS-FACTORIAL HepG2 Assay for human RAR-related Orphan Receptor gamma (RORg) (AID 2283011; active = hit-call score of the fitted dose curve at least 0.9, where 1 is the maximum). Summed up:
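First, HepG2 liver cells were transfected with GAL4-UAS-driven reporter constructs and the RORg-Gal4 fusion. Next, they were treated with chemical for 24 h. Finally, reporter mRNA was quantified by RT-PCR and capillary electrophoresis, with upward activity fitted against DMSO.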

Test [18] addresses Retinoic acid receptor alpha (Homo sapiens) (UniProt P10276). Kind of test: ATG_RARa_TRANS: Attagene TRANS-FACTORIAL HepG2 Assay for human Retinoic Acid Receptor alpha (RARa) (AID 2283005; active = hit-call score of the fitted dose curve at least 0.9, where 1 is the maximum). Summed up: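 Reporter transcripts, measured by RT-PCR with fluorescent labeling and capillary electrophoresis after 24 h dosing, reflect activity of an exogenous human RARa–GAL4 fusion in transiently transfected HepG2. Fitted for increase relative to DMSO.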

The target of test [19] is Retinoic acid receptor RXR-alpha (Homo sapiens) (UniProt P19793). Kind of test: ATG_RXRa_TRANS: Attagene TRANS-FACTORIAL HepG2 Assay for human Retinoid X Receptor alpha (RXRa) (AID 2283012; active = hit-call score of the fitted dose curve at least 0.9, where 1 is the maximum). A digest of the protocol: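 HepG2 cells transiently transfected with multiplexed GAL4-UAS reporter units and chimeric NR-GAL4 fusions, dosed 24 h. Reporter mRNA measured by RT-PCR, FAM labelling, HpaI digestion and capillary electrophoresis; gain-of-signal fitted relative to DMSO baseline.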
Chain of Retinoic acid receptor RXR-alpha (Homo sapiens) (P19793 whole entry, looked up, the tested form may be a part): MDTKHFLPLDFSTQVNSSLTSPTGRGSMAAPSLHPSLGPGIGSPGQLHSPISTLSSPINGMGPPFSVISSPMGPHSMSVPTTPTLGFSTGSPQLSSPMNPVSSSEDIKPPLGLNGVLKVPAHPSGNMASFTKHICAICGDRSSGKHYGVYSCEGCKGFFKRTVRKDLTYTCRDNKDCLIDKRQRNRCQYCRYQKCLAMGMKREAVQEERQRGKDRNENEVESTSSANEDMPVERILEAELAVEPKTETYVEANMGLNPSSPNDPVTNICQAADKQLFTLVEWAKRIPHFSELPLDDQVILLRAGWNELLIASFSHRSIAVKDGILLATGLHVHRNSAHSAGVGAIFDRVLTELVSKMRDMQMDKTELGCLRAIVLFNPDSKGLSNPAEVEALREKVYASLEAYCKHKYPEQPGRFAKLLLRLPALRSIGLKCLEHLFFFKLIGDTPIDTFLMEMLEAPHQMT

Chain of human Peroxisome Proliferator-activated Receptor alpha (PPARa), PPARA (gene 5465) (Q07869 whole entry, looked up, the tested form may be a part): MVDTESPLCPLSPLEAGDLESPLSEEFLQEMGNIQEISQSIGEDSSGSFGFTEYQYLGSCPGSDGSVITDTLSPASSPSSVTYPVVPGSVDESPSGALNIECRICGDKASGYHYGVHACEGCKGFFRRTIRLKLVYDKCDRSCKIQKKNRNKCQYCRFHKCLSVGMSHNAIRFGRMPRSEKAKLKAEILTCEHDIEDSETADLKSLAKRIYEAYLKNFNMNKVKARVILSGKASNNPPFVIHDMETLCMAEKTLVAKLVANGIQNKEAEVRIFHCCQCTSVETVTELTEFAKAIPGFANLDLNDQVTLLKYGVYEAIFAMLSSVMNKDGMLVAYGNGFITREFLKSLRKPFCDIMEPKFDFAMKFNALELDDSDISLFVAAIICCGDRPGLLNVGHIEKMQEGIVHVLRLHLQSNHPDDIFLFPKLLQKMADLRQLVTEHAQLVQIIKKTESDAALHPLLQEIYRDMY
Chain of human Peroxisome Proliferator-activated Receptor delta (PPARd), PPARD (gene 5467) (Q03181 whole entry, looked up, the tested form may be a part): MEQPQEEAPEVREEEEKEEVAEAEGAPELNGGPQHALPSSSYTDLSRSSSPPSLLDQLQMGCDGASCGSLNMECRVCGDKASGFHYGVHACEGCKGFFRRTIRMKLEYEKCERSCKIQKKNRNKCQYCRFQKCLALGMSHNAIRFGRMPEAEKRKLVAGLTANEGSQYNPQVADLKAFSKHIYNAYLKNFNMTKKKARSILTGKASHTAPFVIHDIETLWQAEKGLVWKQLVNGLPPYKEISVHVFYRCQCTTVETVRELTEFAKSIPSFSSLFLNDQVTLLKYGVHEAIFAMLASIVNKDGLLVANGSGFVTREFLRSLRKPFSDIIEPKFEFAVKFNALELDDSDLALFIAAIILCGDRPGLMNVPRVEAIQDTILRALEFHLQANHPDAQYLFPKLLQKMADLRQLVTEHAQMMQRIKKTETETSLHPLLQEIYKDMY
Chain of Cellular tumor antigen p53 (Homo sapiens) (P04637 whole entry, looked up): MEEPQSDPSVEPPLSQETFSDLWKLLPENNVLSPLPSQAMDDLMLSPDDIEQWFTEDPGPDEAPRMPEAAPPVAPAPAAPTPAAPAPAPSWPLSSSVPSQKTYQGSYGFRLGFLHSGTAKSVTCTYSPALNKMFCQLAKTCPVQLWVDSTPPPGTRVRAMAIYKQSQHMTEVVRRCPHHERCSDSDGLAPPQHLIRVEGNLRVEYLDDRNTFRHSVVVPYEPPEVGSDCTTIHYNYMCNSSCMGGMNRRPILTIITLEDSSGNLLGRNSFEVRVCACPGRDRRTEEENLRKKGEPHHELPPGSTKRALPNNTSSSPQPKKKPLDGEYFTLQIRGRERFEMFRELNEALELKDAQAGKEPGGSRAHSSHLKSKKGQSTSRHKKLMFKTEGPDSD
Chain of Nuclear receptor subfamily 1 group I member 2 (Homo sapiens) (O75469 whole entry, looked up, the tested form may be a part): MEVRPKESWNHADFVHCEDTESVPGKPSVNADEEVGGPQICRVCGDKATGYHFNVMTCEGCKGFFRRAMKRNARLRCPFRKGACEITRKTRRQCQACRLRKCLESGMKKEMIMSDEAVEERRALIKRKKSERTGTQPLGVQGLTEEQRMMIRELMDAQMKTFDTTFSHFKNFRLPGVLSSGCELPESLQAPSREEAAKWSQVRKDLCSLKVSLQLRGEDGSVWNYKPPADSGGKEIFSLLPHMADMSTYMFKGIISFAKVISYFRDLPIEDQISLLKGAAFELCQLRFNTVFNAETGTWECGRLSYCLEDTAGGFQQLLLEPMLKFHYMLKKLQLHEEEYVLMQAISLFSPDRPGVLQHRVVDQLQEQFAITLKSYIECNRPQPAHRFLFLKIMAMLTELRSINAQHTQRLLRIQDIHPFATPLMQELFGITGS
Chain of Peroxisome proliferator-activated receptor gamma (Homo sapiens) (P37231 whole entry, looked up): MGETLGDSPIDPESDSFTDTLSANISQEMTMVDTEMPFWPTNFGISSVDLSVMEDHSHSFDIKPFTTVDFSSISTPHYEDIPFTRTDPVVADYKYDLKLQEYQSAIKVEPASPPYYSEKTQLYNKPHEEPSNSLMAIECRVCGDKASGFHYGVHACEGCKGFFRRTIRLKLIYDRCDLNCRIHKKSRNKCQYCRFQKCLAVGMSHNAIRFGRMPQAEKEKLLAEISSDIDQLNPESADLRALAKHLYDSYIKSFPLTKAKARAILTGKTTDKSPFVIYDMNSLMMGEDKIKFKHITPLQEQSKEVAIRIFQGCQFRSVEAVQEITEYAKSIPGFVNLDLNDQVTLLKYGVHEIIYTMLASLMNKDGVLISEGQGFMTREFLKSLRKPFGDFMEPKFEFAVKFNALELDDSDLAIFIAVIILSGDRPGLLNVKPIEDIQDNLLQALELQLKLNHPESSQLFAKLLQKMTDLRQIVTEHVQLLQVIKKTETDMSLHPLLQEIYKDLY
Chain of human RAR-related Orphan Receptor beta (RORb), RORB (gene 6096) (Q92753 whole entry, looked up, the tested form may be a part): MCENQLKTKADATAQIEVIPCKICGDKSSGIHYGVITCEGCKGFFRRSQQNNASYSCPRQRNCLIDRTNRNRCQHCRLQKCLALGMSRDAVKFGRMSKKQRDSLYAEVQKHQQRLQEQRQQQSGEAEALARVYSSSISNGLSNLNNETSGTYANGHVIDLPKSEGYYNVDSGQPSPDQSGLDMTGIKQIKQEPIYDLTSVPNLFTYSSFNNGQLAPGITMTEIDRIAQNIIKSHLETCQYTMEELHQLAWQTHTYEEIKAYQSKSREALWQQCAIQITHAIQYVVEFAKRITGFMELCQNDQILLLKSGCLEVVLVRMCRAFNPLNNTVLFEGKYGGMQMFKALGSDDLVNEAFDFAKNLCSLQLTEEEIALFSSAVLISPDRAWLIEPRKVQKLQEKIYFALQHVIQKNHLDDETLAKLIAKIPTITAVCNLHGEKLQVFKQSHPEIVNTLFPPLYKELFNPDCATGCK
Chain of Retinoic acid receptor alpha (Homo sapiens) (P10276 whole entry, looked up, the tested form may be a part): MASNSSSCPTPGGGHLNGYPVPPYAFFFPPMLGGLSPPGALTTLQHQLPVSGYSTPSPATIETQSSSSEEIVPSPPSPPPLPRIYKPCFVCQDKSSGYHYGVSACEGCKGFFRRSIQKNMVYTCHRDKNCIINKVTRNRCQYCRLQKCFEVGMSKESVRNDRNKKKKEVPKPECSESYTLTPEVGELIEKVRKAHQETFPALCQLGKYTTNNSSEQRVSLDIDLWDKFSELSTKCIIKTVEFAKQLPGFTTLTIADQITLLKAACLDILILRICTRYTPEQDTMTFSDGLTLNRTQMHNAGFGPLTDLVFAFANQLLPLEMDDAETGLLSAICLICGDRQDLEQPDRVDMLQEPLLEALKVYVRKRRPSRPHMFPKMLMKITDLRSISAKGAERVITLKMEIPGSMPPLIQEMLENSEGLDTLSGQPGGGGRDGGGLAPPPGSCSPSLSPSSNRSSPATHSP
Chain of human RAR-related Orphan Receptor gamma (RORg), RORC (gene 6097) (P51449 whole entry, looked up, the tested form may be a part): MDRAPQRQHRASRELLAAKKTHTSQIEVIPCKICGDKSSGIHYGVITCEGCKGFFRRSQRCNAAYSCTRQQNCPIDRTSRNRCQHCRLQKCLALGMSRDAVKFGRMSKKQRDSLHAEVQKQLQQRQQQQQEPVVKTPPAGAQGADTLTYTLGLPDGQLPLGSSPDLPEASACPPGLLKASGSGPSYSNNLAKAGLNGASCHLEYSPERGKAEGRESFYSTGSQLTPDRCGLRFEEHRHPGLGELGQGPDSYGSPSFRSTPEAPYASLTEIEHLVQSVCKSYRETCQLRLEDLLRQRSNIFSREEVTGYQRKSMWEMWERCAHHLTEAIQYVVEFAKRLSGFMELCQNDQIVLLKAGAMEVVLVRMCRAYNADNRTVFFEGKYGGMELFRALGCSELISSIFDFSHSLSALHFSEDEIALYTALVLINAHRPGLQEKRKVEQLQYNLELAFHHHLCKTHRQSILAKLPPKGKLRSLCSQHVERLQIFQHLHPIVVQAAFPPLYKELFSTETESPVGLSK

For `Nc1ncc([N+](=O)[O-])s1`, the outcome in test [1], in [2], in [4], in test [5], in test [7] and in [8] was inactive. Besides, the outcome in test [9], in test [10], in test [11], in test [12], in test [13] and in [14] was inactive. For the same compound, the result in [15], in test [16] and in [17] was inactive. Besides, the AC50 (usually the concentration at which the activity in the assay is half-maximal) in test [3] was 73.2 µM (active); in [6], 12.2 µM (active).

As for `O=[N+]([O-])c1ccc(O)c([N+](=O)[O-])c1`, the result in [1], in [2], in [3], in test [4], in test [5] and in test [6] was inactive. For the same compound, the result in test [7], in [8], in test [9], in test [12], in test [18] and in [13] was inactive. In addition, the result in [14] and in test [19] was inactive.

Consider `CC(C)CCCCCCOC(=O)c1ccccc1C(=O)OCCCCCCC(C)C`, for which the result in test [1], in test [2], in test [3], in [4], in test [5] and in [6] was inactive. Also, the outcome in test [7], in test [8], in [9], in test [10], in test [11] and in test [12] was inactive. Also, the result in test [13] and in [16] was inactive. In addition, the AC50 in test [15] is 1.84 µM (active).

In the case of `CCOC(=O)/C=C(C)/C=C/C[C@@H](C)CCCC(C)C`, the concentration at half-maximal activity (AC50) in test [1] is 182 µM (active); in [2], 43.2 µM (active); in [3], 56.5 µM (active); in test [4] it was 25 µM (active); in test [6], 15.6 µM (active); in test [7] it was 33.1 µM (active). Further, the AC50 in test [8] was 26.6 µM (active); in test [9], 30 µM (active); in test [10] it was 64.9 µM (active); in test [12] it was 30.2 µM (active); in test [13], 20 µM (active); in test [15] it was 5.32 µM (active). For the same compound, the compound was called inactive in test [5], in test [11] and in [19].
